The sample as a whole holds a higher share of hits than the screen did.
Pf Dd2 growth = Plasmodium falciparum Dd2 growth inhibition. P. falciparum Dd2 growth, SYBR Green, 72 h. Potency, µM (doses to about 28.9 µM), inactives show at the top dose activity, negative = inhibition, hits mostly inhibitors. 120,000 compounds, 4.3% hits. AID 1347417; active means well fitted inhibition curve with a large enough effect;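 further: plate controls were DMSO vehicle for no effect and reference drug for full effect; nearly all actives have a fitted effect of over 65% in size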
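Readout: SYBR Green fluorescence, 485 nm excitation, 535 nm emission, after ~16 h lysis at 37C. Before that, Dd2-infected red cells (2.5% hematocrit) grew 72 h with compound, 29 uM top final concentration.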
Numbers without * were called inactive; i = inactive; [ ] = another dose, or the depositor's remark. Potency means the concentration at half of the fitted maximal effect.

SMILES | Pf Dd2 growth
Cc1ccc(CN2C(=O)[C@@H]3C[C@@H](O)CN3C3(CN(CCC(C)C)C3)C2=O)o1 | 11µM*
CC(CCc1ccccc1)NC(=O)CC[C@H]1NC(=O)c2ccccc2NC1=O (some centres undefined) | -1%
O=C(c1ccccc1F)N1CCCC2(CC(c3ccccn3)=NO2)C1 (centres undefined) | i
CC(C)C[C@@H]1N[C@H](C(=O)N2CCOCC2)Cc2cn(CC3CC3)c3cccc1c23 | -21%[44.1 µM]
O=C(CN1CCOC1=O)N1CCCC(CCc2ccc(F)cc2F)C1 (centres undefined) | -18%
O=C(N1CCOCC2(C1)CN([S+](=O)([O-])c1ccccc1)C2)C1(c2ccccc2)CC1 | i
CCCN1CCCC12Cc1ccccc1CN(C(=O)CCCC(=O)O)C2 (centres undefined) | -20%
CCOC(=O)N1CCN(Cc2nc3cc(NC(=O)c4cccc(C)c4)ccc3n2C(C)C)CC1 | 6.3µM*
Cc1ccc(CN2CC(Oc3ccccc3C(=O)NC3CC3)C2)o1 | -16%
CCOc1ccc(CC(=O)N2CCC[C@H]2c2nc(-c3ccccc3)no2)cc1OCC | -32%
CN1C(=O)CO[C@H](c2ccc(NS(=O)(=O)Cc3ccccc3)cc2)[C@H]1CO | -13%[44.1 µM]
O=C(CCc1nnn2c1CN(C(=O)COc1ccc(F)cc1)CC2)NCc1ccccc1 | -25%
NC(=O)c1cccc(CN2CCC3(CC2)Cc2ccccc2N(C(=O)c2ccc(Cl)cc2)C3)c1 | 11µM*
N#Cc1ccc(C(=O)Nc2ccc([C@@H](O)[C@H]3COCC(=O)N3Cc3ccc(F)cc3)cc2)cc1 | 10µM*
C=CCCC(CN1CCCC1)Oc1ccc(-c2ccccc2)nn1 (centres undefined) | 11µM*
COc1cc(CNCc2c(C(=O)O)c(C)n(Cc3cccc(Cl)c3)c2C)cc(OC)c1OC | 0%
COc1ccc(C(=O)N2CCCCCCNC(=O)[C@@H]3C[C@@H](c4nc(-c5cccnc5)no4)C[C@@H]32)cc1 | -25%
CC(C)NC(=O)CN1CN(c2ccccc2)C2(CCN(C(=O)NCc3ccccc3)CC2)C1=O | i
O=C(c1ccncc1)N1CCCC(COc2ccccc2C(=O)N2CCCCC2)C1 (centres undefined) | i
COc1cc(OCc2ccccc2)ccc1CN1C[C@@H]2CCN[C@@H]2C1 | 10µM*
COC1C(=O)N(C2CCN(C(=O)c3ccnn3C)CC2)C12CCOCC2 (centres undefined) | 16%
COc1ccc(C)cc1NC(=O)CC(=O)Nc1ccc2nc3n(c(=O)c2c1)CCCCC3 | -13%
COc1ccc(OC)c(NC(=O)CSc2ccc(-c3cccs3)nn2)c1 | 57%[5.79 µM]
CN1C(=O)[C@H]2CN(Cc3ccc(F)c(Cl)c3)C[C@H]2C1=O | 46%
Cc1cc(C)cc(N2CCN(Cc3cn(-c4ccccc4)nn3)CC2=O)c1 | 11µM*
SMILES | Pf Dd2 growth
O=C(NC1CCCCCC1)c1nnn2cc(-c3ccc(Cl)cc3)[nH]c(=O)c12 | i
COCC1CN(C)CC12CCN(Cc1ccncc1F)CC2 (centres undefined) | 19%
O=C(COc1ccccc1)Nc1ccc([C@@H](O)[C@H]2COCC(=O)N2CCCc2ccccc2)cc1 | 7.9µM*
COc1ccc(CN2CCc3nc(C(C)C)nc(-c4ccc(O)cc4)c3C2)cc1 | 8.9µM*
CSCCCN1C(=O)CC[C@H]2CN(C(=O)C3(C#N)CC3)CC[C@H]21 | -3%
CCOC(=O)c1cccc(NC(=O)N2CC[C@@H](CC(=O)NCc3ccccc3)[C@@H](CC)C2)c1 | i
CCOCc1nc(C2CCCN(C(=O)c3ccc(C)s3)C2)no1 (centres undefined) | 70%
Cc1cc(C)c(NC(=O)Cn2cccc2-c2nc(-c3ccc4c(c3)OCO4)no2)c(C)c1 | 11%
Cc1ccccc1-n1nc(C)c2c1NC(=O)CSC2c1ccc(Cl)cc1 (centres undefined) | 2%
Fc1ccc2nc(CO[C@H]3CN(CC4CC4)C[C@H]3F)[nH]c2c1 | 11µM*
O=C(c1ccco1)N1CCC2(CC1)CC(N(Cc1ccc(F)cc1)C1CC1)CCO2 (centres undefined) | 2.8µM*
O=C(O)c1ccc2c(c1)CC(=O)N2Cc1ccc(F)cc1 | i
O=C(Nc1ccc2c(N3CCCCC3)ncnc2c1)c1ccc(F)cc1 | 3.2µM*
COc1ccc(CN2CC[C@H]3COC(=O)N3c3ccc(OC)cc3C2)cc1 | -20%[44.1 µM]
O=[N+]([O-])c1cccc(-c2ncc[nH]2)c1 | -12%[76.6 µM]
Cc1cc(C(=O)N[C@H](C)c2onc(C)c2C(=O)O)c(C)o1 | 6%[44.1 µM]
O=C1NCCCCCCN(C(=O)C2CCC2)[C@H]2CCC[C@@H]12 | 22%
CCOc1ccc(C(=O)NCc2nc3cccnc3n2Cc2ccc(F)cc2)cc1OCC | i
COc1ccccc1OC(C)C(=O)NCC1(N2CCOCC2)CCCCC1 (centres undefined) | i
Cc1ccc(C)c(CN2CCC(CNC(=O)Cn3ncc4c([nH]c5ccccc54)c3=O)CC2)c1 | -19%
Cc1nn(-c2ccccc2)nc1C(=O)N[C@H](C)c1onc(-c2ccc(F)cc2)c1C(=O)O | -28%
CC(C)(C)c1ccnc(N[C@H]2CO[C@H]3[C@@H]2OC[C@@H]3NC(=O)NCc2ccccc2)n1 | 5µM*
C[C@]1(CO)[C@H]2Cc3sc(NC(=O)c4cccs4)nc3[C@@H](CC(=O)O)[C@]2(C)CC[C@H]1O | i
CCC(Sc1nc2ccccc2c(=O)n1CCc1ccc(OC)c(OC)c1)C(=O)N(CC)CC (centres undefined) | -5%
COc1ccc(CN2CCCCCNC(=O)CC2c2ccccc2)cc1Cn1ccnc1 (centres undefined) | 2µM*
SMILES | Pf Dd2 growth
O=C(c1cc2ccc3cccnc3c2[nH]1)N1CCN(c2ccc(Cl)cc2)CC1 | -22%
CC1(C)CNC(=O)c2nc(-c3ccccc3-n3cncn3)[nH]c2C1 | -9%
COc1ccc(NC(=O)Cn2cccc2-c2nc(-c3ccccc3)no2)cc1 | 3.2µM*
CNC(=O)[C@@H]1C[C@H](Oc2ccccc2)CN1C(=O)C1CCC1 | 7%
Cc1nn(C)c(C)c1CCC(=O)N1CCC(C2CCN(S(C)(=O)=O)CC2)C1 (centres undefined) | 15%
O=C(NC1CCN(Cc2ccccc2)CC1)c1ccc(Cn2c(=O)c3ccccc3n(Cc3ccc(Cl)cc3)c2=O)cc1 | 5µM*
CCOCCCNC(=O)N1CC(Oc2cccc(-c3nc(C)no3)c2)C1 | 5%[5.79 µM]
Cc1cc(C)cc(-n2c(SCC(=O)Nc3ccc4c(c3)OCCO4)nc3c([nH]c4ccccc43)c2=O)c1 | i
COc1ccc(CN2CCNC(=O)C2CC(=O)NC(C)(C)CO)cc1OC (centres undefined) | 6%
O=C(NCC(c1ccc2c(c1)OCO2)N1CCOCC1)C(=O)Nc1cccc(Cl)c1 (centres undefined) | -10%
Cc1ccc(Nc2sc(C(=O)c3ccccc3)c(N)c2C(=O)NC(C)C)cc1 | -3%
